GPR151 activ: activates the human receptor GPR151 | PathHunter beta-arrestin GPR151 cells, luminescence | AID 1508602 | hit rate 1% among 650,000 | activation, % at 11.2 µM; in the data active = activation above about 4.9%;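 also: 0% = median of compound wells and 100% = cells with positive control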
FBW7 act: human FBW7 E3 ligase activation, primary screen; Q969H0; AlphaScreen FBW7–phospho-cyclin E peptide binding, activator screen; normalized activity (activation), % at 26.1 µM; hit rate 0.13% among 650,000; AID 1259310; in the data active = normalized activity above about 1.9%;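 also: purified mutant Fbw7 with reduced substrate affinity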
TEAD-YAP inh: TEAD-YAP interaction inhibition | HEK-TIYL cells, TEAD-Gal4/YAP UAS-luciferase luminescence | hit rate 1.4% among 640,000 | inhibition, % at 9.12 µM; in the data active = inhibition above about 32%;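 also: 0% = median of test compound wells and 100% = reference inhibitor wells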
MITF primary: blocks human microphthalmia-associated transcription factor | hit rate 0.91% among 650,000 | inhibition, % at 2.6 µM | AID 1259374 | AlphaScreen MITF homodimerization, bead proximity signal | O75030; in the data active = inhibition above about 50%;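 also: 0% = vehicle wells with protein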
Target sequence (O75030 whole entry, looked up): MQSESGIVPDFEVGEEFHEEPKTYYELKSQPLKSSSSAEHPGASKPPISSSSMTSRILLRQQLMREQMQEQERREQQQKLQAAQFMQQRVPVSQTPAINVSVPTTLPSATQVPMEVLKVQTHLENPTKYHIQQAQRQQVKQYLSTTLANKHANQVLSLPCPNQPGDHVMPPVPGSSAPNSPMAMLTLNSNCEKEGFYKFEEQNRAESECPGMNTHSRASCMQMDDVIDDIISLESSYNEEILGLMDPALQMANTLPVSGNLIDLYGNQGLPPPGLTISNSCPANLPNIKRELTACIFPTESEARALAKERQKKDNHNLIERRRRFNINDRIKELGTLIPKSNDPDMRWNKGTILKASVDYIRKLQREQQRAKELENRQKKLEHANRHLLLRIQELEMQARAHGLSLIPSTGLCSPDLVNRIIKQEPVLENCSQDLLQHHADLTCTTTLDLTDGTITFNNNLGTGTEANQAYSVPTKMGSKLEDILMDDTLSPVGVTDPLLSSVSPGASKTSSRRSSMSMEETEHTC
* hit, by the source's call; . = no result given. This is a sample that favours compounds with a hit; in the whole collection about 3.5% have one here.

SMILES | GPR151 activ | FBW7 act | TEAD-YAP inh | MITF primary
O=C(NCCCc1cccnc1)c1ccc(-n2cc(NC(=O)C3CCOC3)cn2)cc1 (stereo unspecified) | -1 | 0 | 32* | 16
CC(C)N=c1c([N+](=O)[O-])nn(-c2cccc(Cl)c2)n1O | -2 | 0 | 5 | 11
COc1ccc(S(=O)(=O)Nc2cc(OC)c(Cl)cc2OC)cc1 | 1 | 1 | 64* | 14
COc1ccc(C(=O)c2sc3nc(C)cc(-c4cccs4)c3c2N)cc1 | 0 | 0 | -2 | 2
CCCC(=O)NC(c1cccc(F)c1)c1ccc2cccnc2c1O (stereo unspecified) | 0 | -1 | 50* | 20
Cc1nc(C)n(-c2ccc(Nc3nc(-c4cnn(C)c4)cc(N(C)C)n3)cc2)n1 | -2 | 0 | 33* | 15
Cc1ncn(-c2ccc(Nc3ncc(Cl)c(Nc4ccccc4-c4ncn(C)n4)n3)cc2)n1 | 0 | 0 | 1 | -3
COc1cc(-c2c3cc(O)c(=O)cc-3oc3cc(O)c(O)cc23)ccc1C | -1 | 0 | 3 | 106*
Cc1ccc(CN2CCN(Cc3cnn(C)c3)CC2CCO)cc1 (stereo unspecified) | 0 | 0 | -1 | 3
COc1cc(C=O)ccc1OCCc1ccccc1 | -9 | 0 | 33* | 6
Oc1ccc(Br)cc1C1CC(c2cccc(Br)c2)=NC(c2ccc(F)c(Br)c2)N1 (stereo unspecified) | 2 | 0 | 32* | 1
CCOC(=O)c1cc2c(=O)n3ccccc3nc2n(CCOC)c1=NC(=O)C(C)(C)C | 2 | 0 | 1 | -1
CCOc1ccc(C(=O)n2nc(N)c3cc4cc(OC)ccc4nc32)cc1 | 2 | 0 | 38* | 15
Cc1n[nH]c(=O)nc1N/N=C/c1ccc(N(C)C)cc1 | -7 | 0 | 55* | 10
c1ccc(Oc2cccc(OCCCCN3CCOCC3)c2)cc1 | -1 | 0 | -4 | 29
Cc1nc2c(C(=O)NCCC3=CCCCC3)cnn2c(C)c1Cc1ccccc1Cl | 0 | 0 | -12 | -1
CCOC(=O)c1cc(C(C)C)sc1NC(=O)/C=C/C(=O)O | 0 | 0 | 45* | 13
O=C(N/N=C/c1cc(Cl)ccc1O)c1cccs1 | 0 | -1 | 55* | 40
Cn1cc(-c2ccnc(NC(=O)Cc3ccc4c(c3)OCO4)c2)cn1 | 1 | -1 | 34* | 2
CC(C)c1ccc2oc(-c3cccc(N)c3)nc2c1 | -7 | 0 | 65* | 2
CCn1c2ccccc2c2cc(CN3CCN(Cc4cc(OC)ccc4O)CC3)ccc21 | -1 | 0 | -18 | 62*
[O-]/[N+](=C\c1ccc(F)cc1)c1ccccc1 | -1 | 0 | 6 | -1
CCOc1cc(CN2CCN(Cc3cc(OC)c(OC)cc3OC)CC2)ccc1OC | 0 | 0 | 5 | 7
COc1cccc(NC(=O)c2cc(C(C)C)n(-c3nc4ccccc4s3)n2)c1 | 0 | 0 | 48* | -11
O=C1CCCC(O)=C1N=Nc1ccc(C(=O)O)cc1 | -2 | 0 | -7 | 66*
SMILES | GPR151 activ | FBW7 act | TEAD-YAP inh | MITF primary
CC(=O)N1CCC2(CC1)OCc1cc(-c3cccc(O)c3)ccc1O2 | 0 | 0 | 0 | 2
O=C(COc1ccc(Br)cc1Br)Nc1ncn[nH]1 | 1 | 0 | 44* | 9
CCOc1cc(/C=N/NC(=O)c2cc(C(C)C)[nH]n2)ccc1O | -1 | 0 | 6 | 6
CCn1nc(C)c(CNC(=O)c2ccc(OC3CCN(Cc4ccccn4)CC3)cc2)c1C | 0 | 0 | 52* | 9
OCC1CCCN1c1cc(Nc2ccccc2)ncn1 (stereo unspecified) | -1 | 0 | -23 | 12
O=C(O)c1cccc(NC(=O)c2ccc(-c3ccccc3)cc2)c1 | 3 | 0 | 41* | -4
O=C(/C=C/c1ccc(F)cc1)N1CCc2ccccc21 | -4 | 0 | 56* | -2
COc1ccc(Cl)cc1-n1c(SCc2cc(=O)n3ccccc3n2)nc2[nH]ncc2c1=O | -1 | 0 | 60* | 5
Cc1cc(C)n(CC(O)CN(c2cccc([N+](=O)[O-])c2)S(=O)(=O)c2ccccc2)n1 (stereo unspecified) | 1 | 0 | -1 | 11
CC(=O)N1CCN(c2nc(-c3ccccc3)c3cc(Cl)ccc3n2)CC1 | 1 | 0 | 3 | 13
CCOC(=O)/C(N=Nc1ccccc1)=C(/O)c1ccccc1 | 2 | 0 | -11 | 4
O=C(Nc1ccc(Cc2ccncc2)cc1)c1ccc([N+](=O)[O-])cc1 | 0 | 0 | 7 | -7
CC(C)CC(NC(=O)Cc1cccc(F)c1)c1nc2cccnc2n1C (stereo unspecified) | 3 | 0 | 0 | 13
O=C(O)CCC/C=C\C[C@@H]1CO[C@H](C(F)(F)F)O[C@@H]1c1ccccc1O | 2 | 2.2* | . | 5
O=C(Nc1ccc(Nc2cc(-n3ccnc3)ncn2)cc1)c1cccc2ccccc12 | 0 | 0 | 34* | 2
C[C@H](CCC(=O)O)[C@H]1CC[C@H]2[C@@H]3[C@@H](O)C[C@@H]4C[C@H](O)CCC4(C)[C@H]3CCC12C (stereo partly specified) | 4 | 0 | . | -12
Cc1cccc(NC(=O)C2COc3ccccc3O2)n1 (stereo unspecified) | 1 | 0 | -30 | 7
O=C1/C(=C\C=C/c2ccco2)C(C(F)(F)F)=NN1c1ccccc1 | -1 | 0 | 5 | 65*
CC(C)(C)c1cc(CN2CCOCC2)c(O)c(CN2CCOCC2)c1 | 0 | 0 | 0 | 9
CCOc1ccc2[nH]c(=O)c(CN(CCOC)C(=O)Nc3ccc(SC)cc3)cc2c1 | -1 | 0 | -36 | 2
O=C(CCc1nnc(CCC2CCCCC2)o1)NC(c1ccco1)C(F)(F)F (stereo unspecified) | -1 | 0 | -27 | 4
Cn1cccc1/C=N/NC(=O)c1nc(N)n[nH]1 | -1 | 0 | -14 | -3
COc1cccc(C(=O)N(CC(=O)Nc2sc(C)c(C)c2C(N)=O)C2CCCC2)c1 | 0 | 0 | 41* | -1
COCCCNC(=O)c1c(NC(=O)Cc2coc3ccc(C)cc23)sc2c1CCCC2 | 2 | 0 | 48* | 9
Cc1ccc(-c2nc(-c3cccnc3)no2)c(Cl)c1 | -2 | 0 | 22 | 1
Cc1nc(SCC(=O)N(C(C)C)C(C)C)c2c(C)c(C)sc2n1 | 1 | 0 | 51* | -4
O=C(Nc1ccc(N2CCOCC2)cc1)c1ccc2nc(Nc3ccc(N4CCOCC4)cc3)sc2c1 | 0 | 0 | -4 | 5
COC(=O)c1ccc(CSc2nc3ccncc3[nH]2)cc1 | -3 | 0 | 92* | 4
CCOc1cc(C(=O)N2CCCC2)cc(Cl)c1OC | -1 | 0 | 0 | -9

Assay outcomes as filed in PubChem BioAssay.
